Experimental data taken from PubChem BioAssay (NCI).
Compounds without any hit were thinned out: in the full panel of roughly 83,000, 20% have a hit.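 A percent growth of 40 corresponds to 60% growth inhibition; 0 means no net growth; -100 means all cells died. Active threshold: below 10.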 Calls of active or inactive are those of the source.

These compounds were tested on RXF 393 renal (assay: NCI-60 one-dose screen, 48 h (100 = growth as untreated, 0 = no growth, -100 = all killed)). Conditions: 10 µM unless noted.

Structure (SMILES)	growth
COC(=O)c1oc2c(C(=O)/C=C/c3ccc(OC)cc3)c(OCCN3CCOCC3)ccc2c1C	-64.4% (active)
CN(C)c1ccc(/C=N/n2c(-c3cc(F)c(Cl)cc3Cl)nn(CN3CCOCC3)c2=S)cc1	110% (inactive)
CS(=O)(=O)OCC(COS(C)(=O)=O)C(c1ccccc1)c1ccccc1	97.4% (inactive)
Nc1ncnc2c1c(C(F)(F)F)cn2[C@@H]1O[C@H](CO)[C@@H](O)[C@H]1O	-45.2% (active)
Cc1nccc2c3ccc(OCc4cn(Cc5ccc(Br)cc5)nn4)cc3n(CCCc3ccccc3)c12	82% (inactive)
[2H]c1nc(Nc2ncc(F)c(-c3cc(F)c4nc(C)n(C(C)C)c4c3)n2)c([2H])c([2H])c1CN1CCN(CC)CC1	-8% (active)
COc1cc(/C=C2/Oc3cc4occc4c(OC)c3C2=O)ccc1OCC(=O)Nc1ccncc1	118% (inactive)
COc1ccc2c(c1)OC(N)=C(C#N)C2c1ccc(F)cc1 (stereo unspecified)	16.1% (inactive)
CCCCCCCCCCCCCCCCNc1ccccc1	110% (inactive)
O=C(Nc1ccc(-n2ccc3c(NC(=O)c4ccccc4)ncnc32)cc1)c1cccc(C(F)(F)F)c1	43.9% (inactive)
COc1ccc(/C(Cl)=N/N=C(\Cl)c2cc(OC)c(OC)c(OC)c2)cc1OC(C)=O	101% (inactive)
O=C1C(Cl)=C(Nc2ccccc2)C(=O)C(Cl)=C1Nc1ccccc1	116% (inactive)
O=C(Nc1ccc(-n2cc(-c3ccncc3)c(-c3ccc(O)c(Cl)c3)n2)cc1)c1cc(C(F)(F)F)cc(C(F)(F)F)c1	-21.1% (active)
CCn1c(C)nc([N+](=O)[O-])c1Sc1nc(N)nc2nc[nH]c12	36% (inactive)
Cc1cn(C2CC(N=[N+]=[N-])C(COP(=O)(O)OP(=O)(O)OP(=O)(O)O)O2)c(=O)[nH]c1=O (stereo unspecified)	127% (inactive)
COc1cc(/C=C\c2cc(/C=C\c3ccc(O)c(OC)c3)n(C(=O)CNc3ccccc3OC)n2)ccc1O	90.2% (inactive)
COc1ccc(Cl)cc1NC(=O)c1cc2c([nH]1)-c1nc(NC(=O)C(C)C)sc1CC2	109% (inactive)
O=C(/C=C/c1ccco1)c1cccc(Nc2nc(Nc3ccccc3)nc(Nc3ccccc3)n2)c1	34.5% (inactive)
O=C(Nc1ccc(-n2ccc3c(NC(=O)c4ccccc4)ncnc32)cc1)Nc1ccc(Cl)c(C(F)(F)F)c1	-56.9% (active)

Structure (SMILES)	growth
CN(C)CCCOc1c(Br)cc(/C=C/C(=O)N(C)CCc2cc(Br)c(OCCCN(C)C)c(Br)c2)cc1Br	59.6% (inactive)
C=C(C)[C@@H]1C/C=C(\COC(=O)[C@H](OC(C)=O)C(NC(=O)c2ccccc2)c2ccccc2)CC[C@H]2O[C@]2(C)CC/C=C(\C)CC1 (stereo partly specified)	107% [5 µM] (inactive)
COc1ccc(Cl)cc1NC(=O)c1cc2c([nH]1)-c1nc(NC(=O)C(C)(C)C)sc1CC2	99% (inactive)
CC1CCC(C(C)C)C(NN)C1 (stereo unspecified)	115% (inactive)
Cl[C@@H]1CCO[C@H](c2cc3ccccc3c3ccccc23)C1	98.8% (inactive)
C[C@]12CC[C@@H]3c4ccc(O)c(N)c4CC[C@H]3[C@@H]1CC[C@@H]2O	116% (inactive)
COc1ccc(/C=C/C(=O)c2ccc(-n3cc(CN4CCN(c5cc6c(cc5F)c(=O)c(C(=O)O)cn6C5CC5)CC4)nn3)cc2)cc1OC	4.51% (active)
COc1ccc(-c2nn(-c3ccc(NC(=O)c4ccc(Cl)c(C(F)(F)F)c4)cc3)cc2-c2ccncc2)cc1Cl	-76% (active)
O=C(O)c1cc2ccccc2cc1Nc1ccccc1	77.7% (inactive)
COc1ccc(Cn2cc3c(c2-c2cc(OC)c(OC)c(OC)c2)CCc2c(CO)noc2-3)cc1	2.44% (active)
COc1cc(C(=O)N2CCN(C(=O)c3cc(OC)c(OCc4ccccc4)cc3N)CC2)c(N)cc1OCc1ccccc1	98.6% (inactive)
Nc1ccc(S(=O)(=O)Nc2ccnn2-c2ccccc2)cc1	120% (inactive)
COc1ccc(-c2nnc(SCC(=O)Nc3ccc(C(=O)/C=C/c4ccccc4)cc3)o2)cc1OC	99.8% (inactive)
CCC(N)(C(=O)O)c1ccc(F)cc1 (stereo unspecified)	123% (inactive)
COc1ccc(-c2c(C#N)cnc(N)c2-c2nc3cc(C)c(C)cc3[nH]2)cc1	56.6% (inactive)
CC(C)(C)NCC(O)COc1c(Br)c(Br)c(Br)c2c1OC(C)(C)C2 (stereo unspecified)	-52.5% (active)
O=C1/C(=C/c2cccc3cnccc23)Cc2cc(F)ccc21	112% (inactive)
COC(OC)C1(c2ccccc2)NC(=O)NC1=O (stereo unspecified)	116% (inactive)
c1cncc(-c2nc3ccccc3[nH]2)c1	94.6% (inactive)

Each compound was assayed on SF-268 CNS in the same assay as above. Conditions: 10 µM unless noted.

Structure (SMILES)	growth
COC(=O)c1oc2c(C(=O)/C=C/c3ccc(OC)cc3)c(OCCN3CCOCC3)ccc2c1C	11.5% (inactive)
CN(C)c1ccc(/C=N/n2c(-c3cc(F)c(Cl)cc3Cl)nn(CN3CCOCC3)c2=S)cc1	119% (inactive)
CS(=O)(=O)OCC(COS(C)(=O)=O)C(c1ccccc1)c1ccccc1	109% (inactive)
Nc1ncnc2c1c(C(F)(F)F)cn2[C@@H]1O[C@H](CO)[C@@H](O)[C@H]1O	7.4% (active)
Cc1nccc2c3ccc(OCc4cn(Cc5ccc(Br)cc5)nn4)cc3n(CCCc3ccccc3)c12	81% (inactive)
[2H]c1nc(Nc2ncc(F)c(-c3cc(F)c4nc(C)n(C(C)C)c4c3)n2)c([2H])c([2H])c1CN1CCN(CC)CC1	54% (inactive)
COc1cc(/C=C2/Oc3cc4occc4c(OC)c3C2=O)ccc1OCC(=O)Nc1ccncc1	105% (inactive)
COc1ccc2c(c1)OC(N)=C(C#N)C2c1ccc(F)cc1 (stereo unspecified)	47.1% (inactive)
CCCCCCCCCCCCCCCCNc1ccccc1	86.6% (inactive)
O=C(Nc1ccc(-n2ccc3c(NC(=O)c4ccccc4)ncnc32)cc1)c1cccc(C(F)(F)F)c1	38.9% (inactive)
COc1ccc(/C(Cl)=N/N=C(\Cl)c2cc(OC)c(OC)c(OC)c2)cc1OC(C)=O	95.3% (inactive)
O=C1C(Cl)=C(Nc2ccccc2)C(=O)C(Cl)=C1Nc1ccccc1	105% (inactive)
O=C(Nc1ccc(-n2cc(-c3ccncc3)c(-c3ccc(O)c(Cl)c3)n2)cc1)c1cc(C(F)(F)F)cc(C(F)(F)F)c1	56% (inactive)
CCn1c(C)nc([N+](=O)[O-])c1Sc1nc(N)nc2nc[nH]c12	31.3% (inactive)
Cc1cn(C2CC(N=[N+]=[N-])C(COP(=O)(O)OP(=O)(O)OP(=O)(O)O)O2)c(=O)[nH]c1=O (stereo unspecified)	103% (inactive)
COc1cc(/C=C\c2cc(/C=C\c3ccc(O)c(OC)c3)n(C(=O)CNc3ccccc3OC)n2)ccc1O	58.9% (inactive)
COc1ccc(Cl)cc1NC(=O)c1cc2c([nH]1)-c1nc(NC(=O)C(C)C)sc1CC2	94.9% (inactive)
O=C(/C=C/c1ccco1)c1cccc(Nc2nc(Nc3ccccc3)nc(Nc3ccccc3)n2)c1	92.9% (inactive)
O=C(Nc1ccc(-n2ccc3c(NC(=O)c4ccccc4)ncnc32)cc1)Nc1ccc(Cl)c(C(F)(F)F)c1	-15% (active)

Structure (SMILES)	growth
CN(C)CCCOc1c(Br)cc(/C=C/C(=O)N(C)CCc2cc(Br)c(OCCCN(C)C)c(Br)c2)cc1Br	52.5% (inactive)
C=C(C)[C@@H]1C/C=C(\COC(=O)[C@H](OC(C)=O)C(NC(=O)c2ccccc2)c2ccccc2)CC[C@H]2O[C@]2(C)CC/C=C(\C)CC1 (stereo partly specified)	78.9% [5 µM] (inactive)
COc1ccc(Cl)cc1NC(=O)c1cc2c([nH]1)-c1nc(NC(=O)C(C)(C)C)sc1CC2	45.3% (inactive)
CC1CCC(C(C)C)C(NN)C1 (stereo unspecified)	107% (inactive)
Cl[C@@H]1CCO[C@H](c2cc3ccccc3c3ccccc23)C1	97.9% (inactive)
C[C@]12CC[C@@H]3c4ccc(O)c(N)c4CC[C@H]3[C@@H]1CC[C@@H]2O	98.9% (inactive)
COc1ccc(/C=C/C(=O)c2ccc(-n3cc(CN4CCN(c5cc6c(cc5F)c(=O)c(C(=O)O)cn6C5CC5)CC4)nn3)cc2)cc1OC	59.5% (inactive)
COc1ccc(-c2nn(-c3ccc(NC(=O)c4ccc(Cl)c(C(F)(F)F)c4)cc3)cc2-c2ccncc2)cc1Cl	14.5% (inactive)
O=C(O)c1cc2ccccc2cc1Nc1ccccc1	99.7% (inactive)
COc1ccc(Cn2cc3c(c2-c2cc(OC)c(OC)c(OC)c2)CCc2c(CO)noc2-3)cc1	43% (inactive)
COc1cc(C(=O)N2CCN(C(=O)c3cc(OC)c(OCc4ccccc4)cc3N)CC2)c(N)cc1OCc1ccccc1	108% (inactive)
Nc1ccc(S(=O)(=O)Nc2ccnn2-c2ccccc2)cc1	107% (inactive)
COc1ccc(-c2nnc(SCC(=O)Nc3ccc(C(=O)/C=C/c4ccccc4)cc3)o2)cc1OC	97.6% (inactive)
CCC(N)(C(=O)O)c1ccc(F)cc1 (stereo unspecified)	102% (inactive)
COc1ccc(-c2c(C#N)cnc(N)c2-c2nc3cc(C)c(C)cc3[nH]2)cc1	57.1% (inactive)
CC(C)(C)NCC(O)COc1c(Br)c(Br)c(Br)c2c1OC(C)(C)C2 (stereo unspecified)	4.14% (active)
O=C1/C(=C/c2cccc3cnccc23)Cc2cc(F)ccc21	98.8% (inactive)
COC(OC)C1(c2ccccc2)NC(=O)NC1=O (stereo unspecified)	119% (inactive)
c1cncc(-c2nc3ccccc3[nH]2)c1	105% (inactive)
